Shown are actives, neighbours in structure and some others; about 4.3% of the full set was active somewhere.
CHOP inh: inhibitors of CHOP promoter induction, primary screen, cell-based, unfolded protein response, luciferase reporter; inhibition, % at 10 µM; 220,000 tested, 3.8% active; CHO-K1 CHOP-promoter luciferase, tunicamycin-induced, 15-18 h; AID 2732, 2010;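 active = compounds that reduced the stress-induced luciferase reporter signal by more than about 70% of percent inhibition, limit read from the data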;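 note: 0% = tunicamycin plus vehicle and 100% = wells without tunicamycin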
TRPM1 prom inh: inhibitors of MITF-dependent TRPM1 promoter reporter, primary screen, cell-based, SK-MEL-5, single point, luciferase | SK-MEL-5 TRPM1 promoter luciferase, 24 h | 330,000 tested, 0.83% active | AID 488899, 2010 | inhibition, % at 12.5 µM;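 active = mean inhibition across replicates of 60% or more, whatever share of single replicates reaches that level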
HIF-2a inh: HIF-2a reporter inhibitors, primary screen, luminescence, 786-0 RCC cells; 786-0 RCC cells HIF-2a reporter, luciferase luminescence, overnight; inhibition, % at 18.8 µM; 360,000 tested, 0.72% active;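 active = inhibition of the luminescence signal of 40% or more relative to plate controls, in a single-dose primary screen at 18.75 µM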
CF NFkB block: inhibitors of PAF-induced NF-kB signaling, primary screen, cell-based, GFP fluorescence, uHTS. inhibition, % at 5 µM. KKLEB NF-kB-GFP reporter, GFP fluorescence overnight. 360,000 tested, 0.86% active;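 active = at least 50% inhibition at 5 µM, scaled per plate between neutral and stimulator controls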;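 note: PAF is a Pseudomonas aeruginosa culture filtrate used as stimulus; plate controls were PAF-stimulated DMSO wells for no effect and unstimulated DMSO wells for full effect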
KKLEB tox: cytotoxicity in KKLEB CF airway cells, primary screen, cytotoxicity control for CF NF-kB inhibitor project, cell-based, uHTS, fluorescence assay plates; KKLEB CF airway cells viability, ATPlite luminescence, overnight; active compounds read low; cells stimulated with P. aeruginosa culture filtrate; activity change (cytotoxicity), % at 5 µM; 360,000 tested, 0.36% active; AID 602141, 2011;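 active = corrected activity change at or below -50% at 5 µM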
Peg3 prom inh-1: Peg3 promoter-driven luciferase inhibitors, primary screen, cell-based, HeLa, luciferase luminescence; 360,000 tested, 1.7% active; inhibition, % at 20 µM; AID 588405, 2011; HeLa PEG-Prom luciferase reporter, overnight;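 active = inhibition of at least 50% at 20 µM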
Peg3 prom inh-2: Peg3 promoter reporter inhibitors, retest, confirmation, cell-based, HeLa, luciferase reporter, single concentration; AID 602417, 2012; 1,300 tested, 84% active; shares compounds with Peg3 prom inh-1; inhibition, % at 20 µM; HeLa PEG-Prom luciferase reporter, luminescence, overnight;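 active = at 20 µM dose, 40% or more inhibition averaged across four replicates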
Numbers without * were called inactive; / = no result given.

SMILES	CHOP inh	TRPM1 prom inh	HIF-2a inh	CF NFkB block	KKLEB tox	Peg3 prom inh-1	Peg3 prom inh-2
CNCC[C@H](Oc1cccc2ccccc12)c1cccs1	3	7	-3	47	-14	90*	92*
CC1=NN(c2cccc(C(=O)O)c2)C(=O)/C1=C\C=C/c1ccccc1	93*	/	59*	64*	-15	78*	52*
O=C(C[C@H]1C[C@H](C(=O)N2CCCCC2)[C@@]2(CCc3ccccc3)c3[nH]c4ccc(Cl)cc4c3CCN2C1=O)NCCN1CCOCC1	/	-3	10	19	-10	80*	-2
CC1(C)CC(NC(=O)c2cccc(S(=O)(=O)N(Cc3ccccc3)c3ccccc3)c2)CC(C)(C)N1	/	57	13	15	10	84*	92*
CCc1ccc(O)c(CNCCNCc2cc(CC)ccc2O)c1	/	49	28	-3	-27	91*	92*
COc1ccc(NC(=S)Nc2ccc(C)c(Cl)c2)cc1OC	13	11	-52	8	11	-16	/
COc1ccccc1OC(C)C(=O)Nc1nc(-c2ccc(S(=O)(=O)N3CCOCC3)cc2)cs1 (stereo not given)	18	11	17	4	10	25	/
CCOC(=O)c1c(S(=O)(=O)Nc2ccc(F)cc2C)c(C)n(C)c1C	/	3	7	-12	8	5	/
CCc1ccc(/C=C2\SC(=S)N(CCCC(=O)NC3=NCCS3)C2=O)cc1	/	/	83*	5	-18	72*	71*
O=C(CCl)N1c2ccccc2Sc2ccc3ccccc3c21	/	/	32	26	-22	107*	100*
O=C1c2ccccc2C(=O)N1N(c1ccccc1)c1ccccc1	/	8	19	-35	7	16	/
Cc1cccc(N2CCN(C(=O)C3CCN(c4ncnc5c4nc4n5CCCCC4)CC3)CC2C)c1 (stereo not given)	/	43	1	-8	-9	55*	43*
Cc1cc(C)c2sc(N(CCCN(C)C)C(=O)c3ccc(S(=O)(=O)N4CCCc5ccccc54)cc3)nc2c1	/	83*	-22	26	-27	102*	99*
Cc1cc(C)cc(NC2=NCC(=O)N2Cc2ccccc2)c1	30	-4	9	-12	2	24	/
Cc1ccc2cccc(OCC(=O)Nc3cccc(S(=O)(=O)N4CCCC4)c3)c2n1	/	2	6	2	-18	64*	64*
CCOC(=O)c1cc2c(=O)n3ccccc3nc2n(CCOC)c1=NC(=O)c1c(-c2c(F)cccc2Cl)noc1C	-3	1	30	-30	-8	53*	30
Cc1cc(Br)c(NC(=O)CN2C(=O)NC3(CCOc4ccccc43)C2=O)c(Br)c1 (stereo not given)	/	/	9	2	-13	2	/
CCNc1nc(N)nc(-c2cc(Cl)ccc2O)n1	70	-34	-185	88*	-49	101*	-23
Cc1ccccc1-c1cc2nc(NCCN3CCNC3=O)n(C)c(=O)c2s1	/	/	-49	11	-3	-14	/
COc1cc(-c2nnc(COC(=O)c3ccc(C)o3)o2)cc(OC)c1OC	/	-3	2	-4	3	-2	/
Cc1ccccc1CN(CC(=O)Nc1cccc([N+](=O)[O-])c1)S(=O)(=O)c1ccc(Cl)cc1	51	0	3	15	-3	40	/
O=C1N[C@@H](c2ccccc2)COC(=O)[C@@H](Cc2ccc(F)cc2)CC/C=C/C[C@H]1CC(=O)N(CCO)Cc1ccccc1	/	-2	-11	37	-8	52*	47*
Cc1ccc(S(=O)(=O)N2CCOC2CNC(=O)C(=O)NCCN2CCOCC2)cc1 (stereo not given)	/	9	7	33	-3	6	/
O=C(C[C@@H]1C/C=C\C[C@@H](Cc2ccc(F)cc2)C(=O)OC[C@@H](Cc2ccccc2)NC1=O)N[C@H](CO)Cc1ccccc1	/	-3	8	3	6	63*	23
O=C(CCNC(=O)c1ccc([N+](=O)[O-])cc1)NCc1ccco1	/	5	5	8	5	12	/
SMILES	CHOP inh	TRPM1 prom inh	HIF-2a inh	CF NFkB block	KKLEB tox	Peg3 prom inh-1	Peg3 prom inh-2
COc1ccccc1-c1cc(C(=O)Nc2cc(C)on2)no1	1	-68	-229	4	-5	-73	/
N=c1n(Cc2ccccc2)c2ccccc2n1Cc1ccccc1	14	-3	10	22	-18	34	/
CCOC(=O)N(C)c1c(CC)nc2c(OCc3ccccc3)cccn12	/	/	10	-2	7	30	/
CCCCC(=O)NC(c1ccc(N(CC)CC)cc1)c1ccc2cccnc2c1O (stereo not given)	/	58	7	-7	-11	59*	70*
Cc1ccc2c(CN3CCC(C(N)=O)CC3)cc(=O)oc2c1C	/	2	-19	-2	9	0	/
Cc1ccsc1/C=N/Nc1cccc(C(=O)O)c1	89*	96*	86*	-24	6	86*	74*
COCCCNC(=O)c1ccc(Cn2c(=O)c3ccccc3n(Cc3ccccc3C#N)c2=O)cc1	6	16	13	7	1	54*	57*
Cc1ccc(F)cc1-c1cc2nc(NCCCN(C)C)n(C)c(=O)c2s1	/	/	-6	3	17	70*	48*
COc1ccc(-n2cc(CNC3CCN(C)CC3)c(-c3cccc(F)c3)n2)cc1	-33	-1	-3	14	-7	52*	60*
Brc1ccc(N/N=C(/N=Nc2nn[nH]n2)c2ccccc2)cc1	71*	67*	-57	23	-4	70*	64*
CCN(CC)S(=O)(=O)c1cccc(C(=O)Nc2cc(C)on2)c1	/	-8	-28	0	-1	-4	/
CC1=NN(c2ccc(C)cc2)C(=O)/C1=C\C=C\c1ccccc1	3	38	24	-10	13	46	/
CCNC(=O)C1(C)CCCN1Cc1ccccc1Cl (stereo not given)	/	/	4	15	-6	11	/
CC(=O)Nc1cccc(-c2csc(C(C)(NC(C)=O)c3ccccc3)n2)c1 (stereo not given)	/	/	8	-28	18	8	/
Cc1cc(C)nc(NC(=O)c2c(F)c(F)c(F)c(C(=O)Nc3cc(C)cc(C)n3)c2F)c1	/	/	32	12	-29	90*	72*
O[C@@H]1CN(Cc2ccc(-n3cccn3)cc2)CC[C@H]1N1CCN(c2ccccc2F)CC1	/	19	20	4	0	0	/
Cc1nc2c(OCc3ccc(OC(F)F)cc3)cccn2c1N(C)C(=O)CCC1CCCC1	/	/	0	0	-7	65*	54*

Screening results from PubChem BioAssay.
